Data: PubChem BioAssay (EPA / NIEHS)
“And” between values parts separate entries of the source, which are not always exact repeats. Equal entries are not always repeated. Records with an inconclusive call do not appear. A structure can be active in one record and inactive in another. The source made the active and inactive calls. How the source made its calls, unless noted: active means hit-call score of the fitted dose curve at least 0.9, where 1 is the maximum; inactive means score below 0.9.

Columns and labels:
[1] = read-out: Interleukin-8 (IL8), CXCL8 (gene 3576); assay: BSK_3C_IL8: BioMAP Diversity Plus: 3C Assay for Interleukin-8 (IL8) Biomarker Activity (AID 2283020); conditions: primary human endothelial cells (HUVEC); actives raise or lower the signal
Method in brief: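 Using DMSO-treated wells as the baseline, bidirectional curve fitting was applied to ELISA-measured IL-8 from human umbilical vein endothelial cultures sampled 24 h after compound addition.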

[2] = read-out: Monokine induced gamma interferon (MIG), CXCL9 (gene 4283); assay: BSK_3C_MIG: BioMAP Diversity Plus: 3C Assay for Monokine induced gamma interferon (MIG) Biomarker Activity (AID 2283021); conditions: primary human endothelial cells (HUVEC); actives raise or lower the signal;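 on AC50: MIG protein level measured by immunoassay in the treated endothelial cultures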
Method in brief: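 ELISA-measured MIG in dosed HUVEC 3C cultures at 24 h, analysed by bidirectional fitting with DMSO defining baseline activity.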

[3] = BSK_3C_SRB: Viability Assessment in the BioMAP Diversity Plus: 3C Assay (AID 2283023); conditions: primary human endothelial cells (HUVEC);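 further: cells read 24 h after compound dosing; fitted both ways against DMSO so a hit may be signal rise or drop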
Method in brief: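 Cells were dosed with chemical, cultured 24 h, fixed with 10% TCA, stained with 0.1% SRB and read at 560 nm. Human umbilical vein endothelium was used; DMSO served as negative control and baseline.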

[4] = read-out: Matrix Metallopeptidase 1 (MMP1), MMP1 (gene 4312); assay: BSK_BE3C_MMP1: BioMAP Diversity Plus: BE3C Assay for Matrix Metallopeptidase 1 (MMP1) Biomarker Activity (AID 2283024); conditions: primary human bronchial epithelial cells; actives raise or lower the signal
Method in brief: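 In this multiplexed primary-cell system, human bronchial epithelium received chemicals for 24 h before an ELISA for MMP1. Values reflect bidirectional fits normalised to the DMSO baseline.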

[5] = BSK_3C_Vis: BioMAP Diversity Plus: 3C Assay for Morphology Visualization (AID 2283025); conditions: primary human endothelial cells (HUVEC);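 further: fitted both ways so gain or loss versus DMSO counts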;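 on AC50: light microscopy image of cell morphology used as background control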
Method in brief: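 Light-microscopy morphology readout, 24 h exposure, human primary umbilical vein endothelium; analysed relative to DMSO with bidirectional fitting.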

[6] = read-out: Pselectin, SELP (gene 6403); assay: BSK_4H_Pselectin: BioMAP Diversity Plus: 4H Assay for Pselectin Biomarker Activity (AID 2283026); conditions: primary human endothelial cells (HUVEC); actives raise or lower the signal
Method in brief: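 Bidirectional fits against DMSO gave the endpoint. Cells: primary human umbilical vein endothelium, chemical-treated for 24 h before ELISA detection of P-selectin.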

[7] = BSK_4H_SRB: Viability Assessment in the BioMAP Diversity Plus: 4H Assay (AID 2283027); conditions: primary human endothelial cells (HUVEC);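 further: cells exposed to compound for 24 h before staining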;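 on AC50: curves fitted both ways versus DMSO so AC50 may be loss or gain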
Method in brief: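 Cytotoxicity readout: sulforhodamine B (0.1%) staining of total protein after 10% TCA fixation, measured at 560 nm in human umbilical vein endothelium at 24 h. DMSO set the baseline; fitting was bidirectional.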

[8] = BSK_BE3C_SRB: Viability Assessment in the BioMAP Diversity Plus: BE3C Assay (AID 2283028); conditions: primary human bronchial epithelial cells;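 on AC50: fitted both ways so AC50 may mark signal gain or loss versus DMSO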
Method in brief: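 Overt cytotoxicity was assessed as total protein in confluent human primary bronchial epithelial cultures 24 h after chemical addition, using 0.1% sulforhodamine B staining read at 560 nm.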

[9] = read-out: Thrombomodulin, THBD (gene 7056); assay: BSK_3C_Thrombomodulin: BioMAP Diversity Plus: 3C Assay for Thrombomodulin Biomarker Activity (AID 2283029); conditions: primary human endothelial cells (HUVEC); actives raise or lower the signal
Method in brief: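 In a multiplexed primary-cell system, human umbilical vein endothelium received chemical and was assayed 24 h later for thrombomodulin by ELISA. Parallel cultures were SRB-stained (0.1% SRB after 10% TCA fixation, read at 560 nm) to flag cytotoxicity.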

[10] = read-out: Urokinase-type plasminogen activator receptor (uPAR), PLAUR (gene 5329); assay: BSK_4H_uPAR: BioMAP Diversity Plus: 4H Assay for Urokinase-type plasminogen activator receptor (uPAR) Biomarker Activity (AID 2283030); conditions: primary human endothelial cells (HUVEC); actives raise or lower the signal
Method in brief: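 Chemicals are dosed onto human vascular endothelial primary cells (umbilical vein). After 24 h, uPAR is read by ELISA. Gain or loss of signal is fitted relative to DMSO.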

[11] = read-out: Vascular endothelial growth factor receptor 2 (Homo sapiens) (UniProt P35968); assay: BSK_4H_VEGFRII: BioMAP Diversity Plus: 4H Assay for Vascular endothelial growth factor receptor 2 (VEGFR2) Biomarker Activity (AID 2283031); conditions: primary human endothelial cells (HUVEC); actives raise or lower the signal;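 on AC50: cell-surface VEGFR2 protein level quantified by ELISA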
Method in brief: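 VEGFRII levels on human vascular endothelial primary cells were determined by ELISA at 24 hours post-dosing, with gain- or loss-of-signal fitted against DMSO controls.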

[12] = read-out: Human Leukocyte Antigen - DR isotype (HLADR), HLA-DRA (gene 3122); assay: BSK_BE3C_HLADR: BioMAP Diversity Plus: BE3C Assay for Human Leukocyte Antigen - DR isotype (HLADR) Biomarker Activity (AID 2283032); conditions: primary human bronchial epithelial cells; actives raise or lower the signal
Method in brief: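 BioMAP BE3C format: human bronchial epithelium, 24 h compound treatment, ELISA detection of HLA-DR, with bidirectional analysis relative to DMSO.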

[13] = read-out: Vascular cell adhesion molecule 1 (VCAM1), VCAM1 (gene 7412); assay: BSK_4H_VCAM1: BioMAP Diversity Plus: 4H Assay for Vascular cell adhesion molecule 1 (VCAM1) Biomarker Activity (AID 2283033); conditions: primary human endothelial cells (HUVEC); actives raise or lower the signal
Method in brief: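 In this human endothelial (HUVEC) system, biomarker ELISA was run 24 h after compound addition, and total protein in parallel wells was assessed by SRB at 560 nm; DMSO served as negative control.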

[14] = read-out: Interferon-gamma inducible Protein 10 (IP10), CXCL10 (gene 3627); assay: BSK_BE3C_IP10: BioMAP Diversity Plus: BE3C Assay for Interferon-gamma inducible Protein 10 (IP10) Biomarker Activity (AID 2283034); conditions: primary human bronchial epithelial cells; actives raise or lower the signal
Method in brief: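 BE3C cells (human bronchial epithelial, primary); 24 h exposure; ELISA for IP-10; DMSO-referenced bidirectional fit.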

[15] = read-out: Monokine induced gamma interferon (MIG), CXCL9 (gene 4283); assay: BSK_BE3C_MIG: BioMAP Diversity Plus: BE3C Assay for Monokine induced gamma interferon (MIG) Biomarker Activity (AID 2283035); conditions: primary human bronchial epithelial cells; actives raise or lower the signal
Method in brief: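 hu bronchial epithelial 1° cells, 24 h cpd; MIG by ELISA; bidirectional fit, DMSO = baseline.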

[16] = read-out: Transforming growth factor beta 1 (TGFb1), TGFB1 (gene 7040); assay: BSK_BE3C_TGFb1: BioMAP Diversity Plus: BE3C Assay for Transforming growth factor beta 1 (TGFb1) Biomarker Activity (AID 2283036); conditions: primary human bronchial epithelial cells; actives raise or lower the signal
Method in brief: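 TGF-b1 measured via ELISA, 24 h after chemical dosing of human bronchial epithelial cells (BE3C). Overt cytotoxicity assessed in parallel by SRB (0.1%, TCA-fixed, 560 nm); analysis bidirectional relative to DMSO.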

[17] = read-out: Plasminogen activator inhibitor-1 (PAI1), SERPINE1 (gene 5054); assay: BSK_BE3C_PAI1: BioMAP Diversity Plus: BE3C Assay for Plasminogen activator inhibitor-1 (PAI1) Biomarker Activity (AID 2283037); conditions: primary human bronchial epithelial cells; actives raise or lower the signal
Method in brief: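 In this multiplexed primary-cell system, bronchial epithelial cells receive test chemical and are sampled at 24 h. PAI-1 is read by ELISA, with DMSO serving as negative control for bidirectional fitting.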

[18] = read-out: urokinase plasminogen activator (uPA), PLAU (gene 5328); assay: BSK_BE3C_uPA: BioMAP Diversity Plus: BE3C Assay for urokinase plasminogen activator (uPA) Biomarker Activity (AID 2283038); conditions: primary human bronchial epithelial cells; actives raise or lower the signal
Method in brief: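 Measured by ELISA: uPA from human primary bronchial epithelial cells 24 h after chemical treatment. Values derive from bidirectional curve fitting with DMSO serving as negative control. Total protein by SRB staining in parallel wells flagged overt cytotoxicity.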

[19] = read-out: Urokinase-type plasminogen activator receptor (uPAR), PLAUR (gene 5329); assay: BSK_BE3C_uPAR: BioMAP Diversity Plus: BE3C Assay for Urokinase-type plasminogen activator receptor (uPAR) Biomarker Activity (AID 2283039); conditions: primary human bronchial epithelial cells; actives raise or lower the signal
Method in brief: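 Chemically treated human bronchial epithelial cells (lung primary) are assayed for uPAR by ELISA after 24 h, with data fitted in both directions using DMSO as negative control.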

[20] = target: human Vitamin D Receptor (VDR), VDR (gene 7421) (UniProt P11473); assay: ATG_VDR_TRANS: Attagene TRANS-FACTORIAL HepG2 Assay for human Vitamin D Receptor (VDR) (AID 2283022; active means hit-call score of the fitted dose curve at least 0.9, where 1 is the maximum)
Method in brief: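 Fluorescence of labelled reporter cDNA fragments, resolved by capillary electrophoresis, gives mRNA induction after 24 h treatment of HepG2 cells carrying transfected Gal4-fusion reporter units. Activity is fitted in the positive direction with DMSO as baseline.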

Measured: AC50

Sequence of human Vitamin D Receptor (VDR), VDR (gene 7421) (P11473 whole entry, looked up, the tested form may be a part): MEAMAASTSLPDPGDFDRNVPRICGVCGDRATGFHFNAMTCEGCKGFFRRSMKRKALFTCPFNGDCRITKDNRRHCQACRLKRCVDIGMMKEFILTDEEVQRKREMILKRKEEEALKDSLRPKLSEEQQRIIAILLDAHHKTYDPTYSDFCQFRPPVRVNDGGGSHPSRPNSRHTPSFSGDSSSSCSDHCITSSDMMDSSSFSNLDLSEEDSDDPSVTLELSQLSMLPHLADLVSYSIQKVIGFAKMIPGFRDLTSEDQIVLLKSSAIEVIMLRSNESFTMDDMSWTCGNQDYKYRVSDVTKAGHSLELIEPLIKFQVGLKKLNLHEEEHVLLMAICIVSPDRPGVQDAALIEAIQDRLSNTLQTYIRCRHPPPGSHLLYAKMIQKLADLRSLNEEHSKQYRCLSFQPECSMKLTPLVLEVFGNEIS

CC(C)(C)c1cccc(C(C)(C)C)c1O
inactive: [1] | [2] | [3] | [4] | [5] | [6] | [7] | [8] | [9] | [10] | [11] | [12] | [13] | [14] | [15] | [16] | [17] | [18] | [19]

COc1ccc([N+](=O)[O-])cc1N
inactive: [1] | [2] | [3] | [4] | [5] | [6] | [7] | [8] | [9] | [10] | [11] | [12] | [14] | [15] | [16] | [17] | [18] | [19]

CC#C[C@]1(O)CC[C@H]2[C@@H]3CCC4=CC(=O)CCC4=C3[C@@H](c3ccc(N(C)C)cc3)C[C@@]21C
inactive: [5] | [8] | [9] | [11] | [12] | [15] | [16]
active: [1] 31.1 µM | [2] 38.3 µM | [3] 30.5 µM | [4] 0.623 µM | [6] 29.9 µM | [7] 29.1 µM | [10] 3.97 µM | [13] 26.4 µM | [14] 36.7 µM | [17] 12.9 µM | [18] 34.7 µM | [19] 33.7 µM

O=C(OCCOCCOC(=O)c1ccccc1)c1ccccc1
inactive: [1] | [2] | [3] | [4] | [5] | [6] | [7] | [8] | [9] | [10] | [11] | [12] | [13] | [14] | [15] | [16] | [17] | [18] | [19]

COC(=O)CCCCC(=O)OC
inactive: [1] | [2] | [20] | [3] | [4] | [5] | [6] | [7] | [8] | [9] | [10] | [11] | [12] | [13] | [14] | [15] | [16] | [17] | [18] | [19]

CCCCC[C@H](O)CC(=O)CCc1ccc(O)c(OC)c1
inactive: [20]

FC(F)(I)C(F)(F)C(F)(F)C(F)(F)C(F)(F)C(F)(F)I
inactive: [9] | [11]
active: [6] 14.6 µM [middle of 5 runs] | [8] 23.6 µM [middle of 5 runs] | [9] 30 µM [middle of 4 runs] | [11] 55.1 µM and 7.3 µM | [14] 18.4 µM and 16.9 µM and 45.2 µM | [15] 45.1 µM [middle of 5 runs] | [17] 24.9 µM [middle of 5 runs] | [18] 40.3 µM [middle of 5 runs] | [19] 43.5 µM [middle of 5 runs]

COCC(C)OCC(C)O (stereo not drawn)
active: [5] 39 µM
inactive: [1] | [2] | [3] | [4] | [6] | [7] | [8] | [9] | [10] | [11] | [12] | [13] | [14] | [15] | [16] | [17] | [18] | [19]

CCCCCCCCOC(=O)CCCCCCCCC(=O)OCCCCCCCC
inactive: [1] | [2] | [3] | [4] | [5] | [6] | [7] | [8] | [9] | [10] | [11] | [12] | [13] | [14] | [15] | [16] | [17] | [18] | [19]

CC(O)C(=O)O (stereo not drawn)
inactive: [20]

O=C(O)Cc1cc(I)c(Oc2cc(I)c(O)c(I)c2)c(I)c1
inactive: [2] | [20] | [3] | [4] | [5] | [7] | [9] | [11]
active: [1] 22.4 µM | [6] 20.2 µM | [8] 8.8 µM | [10] 19.9 µM | [12] 5.22 µM | [13] 19.5 µM | [14] 2.73 µM | [15] 9.13 µM | [16] 8.3 µM | [17] 4.21 µM | [19] 10.4 µM

CCCCC(CC)COC(=O)CCCCC(=O)OCC(CC)CCCC (stereo not drawn)
inactive: [1] | [2] | [3] | [4] | [5] | [6] | [7] | [8] | [9] | [10] | [11] | [12] | [13] | [14] | [15] | [16] | [17] | [18] | [19]

O=[N+]([O-])c1ccc(O)cc1
inactive: [1] | [2] | [3] | [4] | [5] | [6] | [7] | [8] | [9] | [10] | [11] | [12] | [13] | [14] | [15] | [16] | [17] | [18] | [19]
